Only some compounds are listed: those with a hit (about 3.6% of all), similar ones and a draw of the others.
TRHR PAM: qHTS for Small Molecule Agonists and Allosteric Enhancers of Human TRH Receptor: Primary Screen for Enhancers; Thyrotropin-releasing hormone receptor (Homo sapiens), P34981; TRHR cells, fluo-8 calcium fluorescence, EC20 TRH enhancement; enhancement, % at 2 µM; 360,000 tested, 0.66% active; in the data active means enhancement above about 30%; further: 0% is about no effect
Target sequence (P34981 whole entry, looked up): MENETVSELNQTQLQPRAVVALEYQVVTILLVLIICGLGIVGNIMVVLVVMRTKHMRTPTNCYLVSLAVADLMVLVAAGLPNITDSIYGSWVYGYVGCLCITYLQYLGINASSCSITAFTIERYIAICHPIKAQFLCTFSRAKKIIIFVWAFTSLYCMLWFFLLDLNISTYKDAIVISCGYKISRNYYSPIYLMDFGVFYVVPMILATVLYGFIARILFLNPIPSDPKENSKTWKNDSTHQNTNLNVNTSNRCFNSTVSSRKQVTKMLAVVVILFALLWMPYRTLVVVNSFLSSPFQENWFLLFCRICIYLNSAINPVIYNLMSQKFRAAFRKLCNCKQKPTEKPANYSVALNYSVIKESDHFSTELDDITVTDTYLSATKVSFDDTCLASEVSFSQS
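Enhancer read-out: after compound pinning and an initial kinetic agonist-mode read, an EC20 of TRH (10 nM final) was injected and fluo-8 calcium signal (Ex 480/Em 530) followed at 1 s/cycle for 100 cycles in TRHR-expressing cells.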
D1 antag: Antagonist of Human D 1 Dopamine Receptor: qHTS. D(1A) dopamine receptor (Homo sapiens), P21728. HEK293 TREx D1 cells, calcium flux, dopamine EC80; active compounds read low. activity change, negative = inhibition, % at 10 µM. 360,000 tested, 3.2% active. AID 504652, 2011; in the data active means activity change below about -30%; further: on the % scale 0 is the no-effect control and ±100 the full control effect
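Antagonism measured as reduced calcium response to an EC80 dopamine addition following 180 s compound pre-read; cells were inducible HEK293 Trex D1 plated overnight at 30 C, read kinetically at 1 cycle/sec.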
LDHA block: qHTS assay for inhibitors of human lactate dehydrogenase; AID 1347041, 2019; 480,000 tested, 0.15% active; activity change, % (values are at about 110 or 230 µM); purified LDHA, NADH/diaphorase-resazurin fluorescence; active compounds read low; in the data active means activity change below about -30%;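 further: plate controls were DMSO wells for no effect and wells without enzyme for full effect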
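Remaining NADH was detected by diaphorase (0.133 mg/mL) converting 37 µM resazurin to fluorescent resorufin, read at 0 and 20 minutes. The preceding 5-minute room-temperature reaction used 2 nM LDHA, 0.2 mM sodium pyruvate and 0.06 mM NADH at pH 7.4.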
TRHR ag: qHTS for Small Molecule Agonists and Allosteric Enhancers of Human TRH Receptor: Primary Screen for Agonists. TRHR cells, calcium flux fluo-8, FDSS agonist mode. activation, % at 2 µM. Thyrotropin-releasing hormone receptor (Homo sapiens), P34981. 360,000 tested, 0.18% active; further: 0% is about no effect
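In this calcium-flux screen, cells bearing human TRHR are dye-loaded with fluo-8, baselined for 10 cycles, then exposed to library compounds; positive kinetic calcium responses during the agonist phase mark hits, with TRH as control.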
D1 ag: Allosteric Agonists of the Human D1 Dopamine Receptor: qHTS | D(1A) dopamine receptor (Homo sapiens), P21728 | HEK293 T-REx D1 cells, calcium flux, agonist mode | activation, % at 2 µM | 360,000 tested, 1% active; further: 0% is about no effect
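Tetracycline-induced HEK293 TREx D1 cells, force-coupled to calcium signalling, were dye-loaded with a no-wash calcium kit. Compound was pin-added after a 10 s baseline. Fluorescence was read kinetically at 1 cycle/s for 180 s, with calcium rises flagged as agonism.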
D1 PAM: Potentiators of Human D1 Dopamine Receptor: qHTS; D(1A) dopamine receptor (Homo sapiens), P21728; HEK293 TREx D1 cells, calcium flux, dopamine EC20 potentiation; potentiation, % at 10 µM; 360,000 tested, 0.036% active; in the data active means potentiation above about 30%; further: 0% is about no effect
* marks the source's active call; other numbers are inactive results; . = no result shown; ! = not confirmed by another sample. Unless noted, no stated cut-off is given here; in the data, active means activation above about 30%; inactive means the rest.

SMILES	TRHR PAM	D1 antag	LDHA block	TRHR ag	D1 ag	D1 PAM
Cc1ccc(C)c(Cn2c(=O)n(Cc3ccco3)c(=O)c3oc4ccccc4c32)c1	-3	10	-1	0	1	-4
COc1ccc(-c2nc(CS(=O)(=O)CC(=O)NCCCN3CCN(C)CC3)c(C)o2)cc1	1	-38*	-1	0	0	-5
Nn1c(SCC(=O)N2CCc3ccccc3C2)nnc1-c1cccs1	3	20	-7	-1	0	-1
CCCCCNS(=O)(=O)c1cc2c3c(c1)CCC(=O)N3CCC2	9	-30*	-3	0	15	-10
COCCn1c(SCC(=O)N2CCCC2)nnc1C(C)C	5	-10	-11	0	2	2
N#Cc1ccccc1COC(=O)c1ccc2c(c1)OCO2	3	-42*	3	0	3	-2
COc1ccc(C2CC(=O)N(CC(=O)Nc3cc(C)cc(C)c3)c3ccccc3S2)cc1OC (stereo unspecified)	.	.	1	.	.	.
CCOC(CNC(=O)CSCc1nc(-c2ccc(C)cc2)oc1C)OCC	.	.	-19	.	.	.
CC(C)CCn1c(N2CCCC2)nc2c1c(=O)[nH]c(=O)n2C	-8	-38*	3	-1	4	-5
OC(COc1ccccc1Cl)CN1CCN(CC(O)COc2ccccc2Cl)CC1 (stereo unspecified)	-5	-82*	-1	3	99*	-6
O=C(Cc1ccc(F)cc1)NCCc1csc(-c2cccc(F)c2)n1	5	13	-2	0	0	2
COc1cc(/C(C)=N/NC(=O)c2nnn(-c3nonc3N)c2-c2cccs2)ccc1O	-1	-3	-7	0	6	1
CC1CCCCC12NC(=O)N(CC(=O)N1CCN(S(=O)(=O)c3cccs3)CC1)C2=O (stereo unspecified)	2	-9	-11	0	2	-2
O=C(CCn1nnnc1CN1CCOCC1)N1CCC(c2cccc(Cl)c2)C1 (stereo unspecified)	-3	-80*	-2	0	1	-11
CCN(CC)c1ccc(NC(=O)CN2CCN(c3nc(C)cc(C)n3)CC2)cc1	6	-33*	-4	-1	13	0
COc1cc(OC)c(NC(=O)N2CCC(CN3CCOCC3)CC2)cc1Cl	0	-11	11	1	-2	1
Cc1cccc(Cn2nc(C)c(NC(=O)c3cc(-c4ccccc4)on3)c2C)c1	.	.	-9	.	.	.
O=C(O)[C@H]1CCCC[C@H]1C(=O)NCCNC(=O)[C@@H]1CCCC[C@@H]1C(=O)O	3	12	-8	1	2	3
O=C(NCC1(c2ccccc2)CCC1)c1n[nH]c(=O)c2ccccc12	.	.	7	.	.	.
CCOC(=O)c1cc(-c2ccncc2)nc2c1c(C)nn2-c1ccccn1	-7	-4	8	-1	-1	5
CCC(C)NC(=O)CSc1nc2cc(S(=O)(=O)N3CCOCC3)ccc2n1CC (stereo unspecified)	1	-32*	-4	0	-1	1
O=S1(=O)[C@H]2C[C@@H]3CC[C@]2(CN1Cc1cccc(F)c1)O3	-4	-47*	-10	0	1	-9
COC(=O)N/N=C/c1cccs1	0	-32*	-3	1	1	-4
COc1ccc(C2C3C(=O)N(N(C)c4ncc(C(F)(F)F)cc4Cl)C(=O)C3ON2C)cc1 (stereo unspecified)	2	-31*	1	0	5	-2
CCOCCCNC(=S)N(Cc1ccco1)Cc1cc2cc3c(cc2[nH]c1=O)OCCO3	8	0	1	-3	0	-3
SMILES	TRHR PAM	D1 antag	LDHA block	TRHR ag	D1 ag	D1 PAM
Cc1ccc(S(=O)(=O)c2c(Nc3cc(C)ccc3C)sc(C(=O)c3ccc4c(c3)OCO4)c2N)cc1	24	8	-4	-1	84*	8
CC(C)c1ccc(NC(=O)C2CC(=O)N(C(C)(C)C)C2)cc1 (stereo unspecified)	.	.	0	.	.	.
Cc1ccccc1NC(=O)c1cnn2c1NC(C(=O)O)=CC2/C=C/c1ccccc1 (stereo unspecified)	.	.	0	.	.	.
Cc1cccc(NC(=O)CSc2nc3n[nH]c(C)c3c(=N)n2-c2cccc(Cl)c2)c1	-5	-35*	-11	0	1	-7
CCOC(=O)c1c(C)[nH]c(C)c1S(=O)(=O)NCCN1CCN(c2cc(Cl)ccc2C)CC1	-2	-42*	2	0	1	-18
COC(=O)CN1C(=S)N(c2ccc(OC)cc2)C(=O)/C1=C/c1ccc(OC)cc1	3	-4	0	1	6	1
COCc1cc(C)nc(SCC(=O)Nc2ccc3c(c2)OCO3)c1C#N	-1	-23	-8	0	8	19
CCn1nc(C(=O)OCC(=O)Nc2ccc(N3CCOCC3)cc2)c2ccccc2c1=O	.	.	0	.	.	.
O=C(Nc1ccncc1)Nc1cccc(C(F)(F)F)c1	4	-26	-5	2	11	-9
CCN(c1ccccc1)S(=O)(=O)c1cccc(C(=O)NCc2ccncc2)c1	31*	7	-1	0	5	-10
COc1ccc(S(=O)(=O)N2CCC3(CC2)N=C(c2cccs2)C(=O)N3)cc1OC	.	.	-1	.	.	.
Cc1oc(-c2cccs2)nc1CC(=O)Nc1ccccc1N1CCCC1	.	.	5	.	.	.
CCn1c(C(=O)N2CCC(C(=O)N3CCN(c4cc(C)ccc4C)CC3)CC2)cc2sccc21	4	-36*	-2	0	-1	-3
Oc1[nH]c2ccc(Br)cc2c1N=Nc1ccc(F)cc1	-4	12	-7	22	56*	-14
COc1ccccc1C(=O)NC(=O)COC(=O)CN1C(=O)NC2(CCCCC2C)C1=O (stereo unspecified)	4	8	-9	0	1	0
CCCOc1cc(C)c(S(=O)(=O)Nc2cccnc2)cc1C	.	.	0	.	.	.
Cc1ccc(Cn2c(=O)n(Cc3ccccc3)c(=O)c3oc4ccccc4c32)cc1	36*	10	-7	0	2	-4
COc1ccc(-c2cn(-c3ccccc3)c3[n+]2CCS3)cc1	2	-53*!	-3	0	2	-7
COc1ccc(C2=NCCc3cc(OC)c(OC)cc32)cc1OC	3	9	-4	-1	2	-3
CC[C@H](C)/C=C(C)/C=C/C1=CC2=CC(=O)[C@]3(C)OC(=O)[C@@H](C(C)=O)[C@@H]3C2=CO1	-6	-14	7	11	42*	4
Cc1cccc(OCC(=O)Nc2ccc3c(c2)nc(CCN2CCN(c4ccccn4)CC2)n3C)c1	-6	-31*	-1	-1	10	-8
